Source: PubChem BioAssay AID2796 (The Scripps Research Institute Molecular Screening Center, 2010)
In all, about 320,000 compounds went through this assay and about 8,000 (2.5%) were called active. The full list was thinned out, with actives kept by preference. Values without a mark were called inactive. No stated cut-off is given here; in the data, active means activation above about 47%; inactive means the rest.

Target: Aryl hydrocarbon receptor (Homo sapiens) (UniProt P35869)
Assay: AHR activators, primary screen, cell-based, luminescence, luciferase reporter, human (AID 2796);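 further: 0% = vehicle wells and 100% = reference agonist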
Settings: AHR-responsive luciferase reporter cells, at 5 µM, stronger effect = higher value

Chain of Aryl hydrocarbon receptor (Homo sapiens) (P35869 whole entry, looked up): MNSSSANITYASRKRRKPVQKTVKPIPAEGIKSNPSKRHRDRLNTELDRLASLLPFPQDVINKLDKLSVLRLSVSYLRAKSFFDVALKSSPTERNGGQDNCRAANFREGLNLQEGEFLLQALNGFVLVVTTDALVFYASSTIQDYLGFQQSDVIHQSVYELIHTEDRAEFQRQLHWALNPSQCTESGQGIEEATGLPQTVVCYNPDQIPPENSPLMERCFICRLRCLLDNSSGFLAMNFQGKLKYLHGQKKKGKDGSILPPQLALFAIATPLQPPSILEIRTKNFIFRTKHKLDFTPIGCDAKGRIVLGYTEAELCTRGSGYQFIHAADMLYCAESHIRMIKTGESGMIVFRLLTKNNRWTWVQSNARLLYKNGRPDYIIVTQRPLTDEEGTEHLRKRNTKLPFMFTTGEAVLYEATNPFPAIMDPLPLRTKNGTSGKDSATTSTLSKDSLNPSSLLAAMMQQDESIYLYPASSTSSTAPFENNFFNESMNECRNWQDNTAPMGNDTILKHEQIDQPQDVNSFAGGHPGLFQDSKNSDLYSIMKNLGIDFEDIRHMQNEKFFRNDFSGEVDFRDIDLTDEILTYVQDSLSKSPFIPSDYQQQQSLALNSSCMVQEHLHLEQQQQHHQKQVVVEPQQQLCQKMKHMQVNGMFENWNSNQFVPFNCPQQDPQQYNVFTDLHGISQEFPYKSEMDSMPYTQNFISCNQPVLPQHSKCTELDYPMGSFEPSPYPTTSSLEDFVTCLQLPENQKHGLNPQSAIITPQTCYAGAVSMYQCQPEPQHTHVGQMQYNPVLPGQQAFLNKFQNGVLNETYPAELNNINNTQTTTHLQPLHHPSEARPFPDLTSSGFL

SMILES	activation
CC1=NN(C(N)=S)C(=O)C1N=Nc1cc(Cl)ccc1Cl (centres undefined)	11.5%
C/C(=N\NC(=O)CNc1cccc2ccccc12)c1ccc(Br)s1	91.4% (active)
CCc1ccc(NC(=O)CS(=O)CC(=O)N2CCN(c3ccccc3F)CC2)cc1 (centres undefined)	-1.39%
COc1ccc(-c2ccc3nnc(SCC(=O)Nc4ccc(NC(C)=O)cc4)n3n2)cc1	3.13%
C#CCCOC(=O)N1C2=NC(C(=O)OC)=C(C(=O)OC)[C@@H]3N(C)c4ccc(OC)cc4[C@]23C[C@H]1C(=O)OC	-1.46%
CC(OC(=O)c1c(F)cccc1F)C(=O)NCCC1=CCCCC1 (centres undefined)	1.47%
Nc1nnnn1/N=C/c1cccc(Br)c1	0.74%
CCC1CCCCN1CCNC(=O)c1[nH]c(C)c(C(C)=O)c1C (centres undefined)	1.61%
CCCCn1nc(C(=O)Nc2cccc(C(=O)NC3CC3)c2)c2ccccc2c1=O	-0.03%
CC(C)C(NC(=O)OCc1ccccc1)C(=O)OCC(=O)N1C(C)CCCC1C (centres undefined)	2.02%
O=c1cc(Cn2nnc(-c3ccc(Cl)cc3)n2)nc2sccn12	3.29%
O=C(Nc1ccccc1)c1ccc2nsnc2c1	60.2% (active)
COc1ccc(CNc2nc(NCc3ccc(OC)cc3)c3ncn(C4CCCC4)c3n2)cc1	5.12%
COc1ccc(-c2sc3ccc(OC)cc3c2C#Cc2ccccn2)cc1	70.4% (active)
COC(=O)CN1C(=O)C(O)=C(C(C)=O)C1c1ccc([N+](=O)[O-])cc1 (centres undefined)	0.71%
CCOC(=O)c1cc(C#N)c(N2CCCCC2)nc1-c1ccccc1	13.2%
O=C(Nc1nc(-c2cccnc2)cs1)c1ccccc1F	11.7%
COc1ccccc1NC(=O)CSc1nnc(Cn2nnc(-c3ccccc3)n2)n1-c1ccccc1	-0.61%
COc1ccc(OC)c(/C=N/NC(=O)c2ccc[n+](CC(=O)c3ccccc3)c2)c1	12.9%
Cn1c2ccccc2c2c(C(=O)N3CCN(c4ccc(F)cc4)CC3)cn(C3CCCC3)c(=O)c21	12.2%
O=c1[nH]n(-c2ccc([N+](=O)[O-])cc2)c(=O)c2ccccc12	1.45%
CCSc1nnc(-c2cc3c(s2)-c2ccccc2CC3)o1	62.1% (active)
OCc1n[nH]c(CO)n1	-0.81%
O=S(=O)(Nc1ncccn1)c1ccc(NS(=O)(=O)c2cccc(Cl)c2Cl)cc1	0.76%

SMILES	activation
Cc1cc(Cl)ccc1OCCCC(=O)Nc1cccc(-n2cnnn2)c1	2.58%
O=S(=O)(Nc1ccc(Oc2ncccn2)c(Cl)c1)c1ccc(F)cc1	-0.48%
O=C(COC(=O)c1cc(=O)[nH]c2ccccc12)Nc1nc(-c2cccc(Br)c2)cs1	5%
Cc1c(NC(=O)c2cc(-c3ccc(Br)cc3)on2)c(=O)n(-c2ccccc2)n1C	-3.47%
COc1c(O)cc2oc(-c3ccc(O)c(O)c3)cc(=O)c2c1O	-2.83%
COc1cccc2sc(NNC(=O)c3nc4ccccc4s3)nc12	86.3% (active)
CCOC(=O)C(=Cc1ccccc1OC)C(=O)OCC	-3.1%
CC1CC(C)(C)CC2(C1)NC(=O)N(CC(=O)Nc1nccs1)C2=O (centres undefined)	2.2%
O=S(=O)(Nc1ccc(O)c2ccccc12)c1ccc(OC(F)(F)F)cc1	33.7%
O=C(CNC(=O)c1ccc2ccccc2c1)Nc1ncccc1O	10.7%
COC(=O)c1c(NC(C)=O)sc(C(=O)Nc2ccccc2OC)c1C	47.1% (active)
Cc1ccc2nc(Nc3ccccc3)cc(C)c2c1	26.6%
CC(Sc1nnc(C2CC2)n1C1CC1)C(=O)Nc1ccc(C(N)=O)cc1 (centres undefined)	-0.58%
COc1ccc(CN2CCCC(C(=O)N3CCCCC3)C2)cc1 (centres undefined)	-0.87%
COC(=O)c1c(-c2cccs2)csc1NC(=O)CSc1ncnc2sc(C)c(C)c12	6.7%
C/C=C(\C)C(=O)N1CC2(CC(c3cccc(NC(=O)CCCCC)c3)=NO2)C[C@@H]1C(N)=O (some centres undefined)	2.15%
O=C1Nc2ccc(Br)cc2/C1=N/N=C/C1=C(N2CCOCC2)C(=C\c2ccccc2)/CC1	22.3%
CCOC(=O)Cc1csc(NC(=O)COc2ccc3c(C)cc(=O)oc3c2)n1	59.9% (active)
CC(C)(C)Nc1c(N)c(=O)oc2ccccc12	-0.9%
CC(C)NC(=S)Nc1cccc2cnccc12	15%
COc1ccc(NC(=O)C(CC(C)C)NS(=O)(=O)c2ccc3c(c2)CCN3C(C)=O)cc1OC (centres undefined)	1.37%
COc1ccc2nc(Nc3nc(-c4cc5ccccc5oc4=O)cs3)sc2c1	56.3% (active)
COc1ccc(OC)c(NC(=O)CC(Cc2ccccc2OC)C(=O)O)c1 (centres undefined)	-3.53%
CCCCN(CC(=O)NC(C)(C)C)C(=O)C(=O)Nc1ccc2c(c1)OCCO2	7.49%

SMILES	activation
Cc1ccc(C(=O)N/C(=C\c2cn(S(=O)(=O)N(C)C)c3ccccc23)C(=O)N2CCCC2)cc1	0.25%
Clc1ccc(Nc2ccc3ccccc3n2)cc1	73.6% (active)
CCN(c1ccc(NC(=O)COC(=O)CCc2nc3ccccc3n2-c2ccccc2)cc1)C(C)C	-1.26%
COc1ccc2oc(=O)cc(-c3cc4ccccc4o3)c2c1	18.4%
COC(=O)[C@]1(C)N[C@H](CN(C)C(=O)c2ccc(C(C)(C)C)cc2)[C@@H]2C(=O)N(C)C(=O)[C@@H]21	0.09%
Cc1ccc(C(=O)Cc2nnc(C)s2)cc1	-0.8%
CCCCNC(=O)Nc1c(C)cc(SC#N)cc1C	3.18%
O=C(Nc1nnc(C2CC2)s1)c1cc(Cl)sc1Cl	63.3% (active)
Cc1cc(C)nc(Nc2n[nH]c(-c3ccccc3N)n2)n1	67% (active)
Cc1cc(=O)n2[nH]c(-c3sccc3-n3c(C)ccc3C)cc2n1	10%
O=C(CSc1nc2ccccc2[nH]1)N/N=C/C=C\c1ccccc1[N+](=O)[O-]	26.7%
COCCN(CCOC)S(=O)(=O)c1ccc(/C(O)=C(\C#N)c2nc3ccccc3[nH]2)cc1	6.43%
CCCc1cc(=O)oc2c(C)c(OCC(=O)Nc3ccccn3)ccc12	2.02%
Cc1ccc2c(N)c(C(=O)c3ccccc3)sc2n1	46.1%
O=C(NC(CC(=O)N1CCN(c2ccccc2)CC1)c1ccccc1)c1ccccc1Cl (centres undefined)	-0.75%
COc1cc2[nH]c(=S)n(CCN3CCCCC3C)c(=O)c2cc1OC (centres undefined)	7.8%
CC1Cc2ccccc2N1CC(=O)Nc1ccc2c(c1)OC(F)(F)O2 (centres undefined)	61.4% (active)
COc1nc(NCc2ccc(Cl)cc2)nc(OC)n1	-1.92%
CC(=O)Nc1ccc(S(=O)(=O)NCC2CCC(C(=O)NCCc3ccccc3)CC2)cc1 (centres undefined)	0.11%
Brc1ccc(C2CC(c3ccccc3)=Nc3ccccc3N2)cc1 (centres undefined)	104% (active)
Cc1cccc(N2CCN(C(=O)/C=C/c3ccco3)CC2)c1C	2.32%
Cc1ccsc1C(=O)OCC(=O)Nc1cccc(F)c1	-0.75%
CCc1ccccc1NC(=O)/C(=C/c1ccccc1)c1ccccc1	0.15%
O=C(Nc1ccc(N2C(=O)c3cccc4cccc(c34)C2=O)cc1)c1ccc(N2CCCCC2)c([N+](=O)[O-])c1	-0.89%

SMILES	activation
Cc1cccc(C)c1NC(=O)CNC(=O)c1c(C)nn(-c2ccccc2)c1C	0.83%
CC(OC(=O)CCCc1c[nH]c2ccccc12)C(=O)Nc1ccc(S(N)(=O)=O)cc1 (centres undefined)	0.81%
CC(=O)Oc1ccc2c(=O)oc(-c3ccc([N+](=O)[O-])cc3)nc2c1	14.1%
C=CCn1cc(C(=O)NCc2ccc(Cl)cc2)c(=O)c2cc(S(=O)(=O)N(CC)CC)ccc21	11.3%
O=C(CC12CC3CC(CC(C3)C1)C2)Nc1ccc2c(c1)COC2=O	0.6%
CCn1c(=O)c(C(=O)NCc2ccc3c(c2)OCO3)c(O)c2ccccc21	1.55%
Cn1cc(CCC(=O)NC2CC2)c2ccccc21	27.1%
CCc1ccccc1NC(=S)N(CCN1CCCCCC1)Cc1ccco1	0.79%
Nc1ccc(S(=O)(=O)Nc2nccc(/C=C/c3ccc(Br)s3)n2)cc1	-1.58%
CSc1ccc(/C=N/NC(=O)c2cccc(Cl)c2)cc1	13.9%
O=c1oc(-c2ccco2)nc2sc3c(c12)CCCCC3	5.12%
Nc1ncnc2c1ncn2[C@@H]1O[C@H](CNCc2cccn2-c2nccs2)[C@@H](O)[C@H]1O	-1.49%
CCc1ccccc1N(CC(=O)NCC1CCCO1)C(=O)CCC(=O)Nc1nccs1 (centres undefined)	-2.18%
Cc1nn(Cc2ccc(Cl)cc2)c(Cl)c1/C=N/NC(=O)c1cccnc1	96.6% (active)
COCCNC(=O)CSc1nc2c(n1-c1ccccc1)CCCC2	-0.48%
S=c1[nH]nc(COc2ccccc2)n1-c1ccccc1	-2.15%
O=C(Nc1ccc(C(=O)N2CCCCC2)cc1)c1cccc([N+](=O)[O-])c1	-1.69%
CCc1ccc(OCC(=O)OC(C)C(=O)NC2CC2)cc1 (centres undefined)	-4.56%
CCOc1ccccc1NC(=O)c1cccnc1	93.9% (active)
Cc1ccc(C)c(NC(=O)C(OC(=O)c2ccc(C)s2)c2ccccc2)c1 (centres undefined)	29.4%
Cc1ccc(C)c(N2CCN(C(=O)CCCn3c(=O)c4cccn4c4cccnc43)CC2)c1	6.45%
CN(C)S(=O)(=O)Oc1ccccc1C(=O)Nc1ccccc1Cl	106% (active)
